Source: PubChem BioAssay (NCI)
About 83,000 compounds went through this panel and 20% of them were active in at least one assay; those are over-represented in the sample as a whole.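 Cells were grown in 96-well plates and exposed to the test compound at a single concentration for 48 hours; results are reported as percent growth, with values below 10 considered active.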 Unmarked numbers belong to inactive results. Activity calls are given as the source filed them.

What was measured:
Experiment in all cases: NCI-60 one-dose screen, 48 h (100 = growth as untreated, 0 = no growth, -100 = all killed)
Settings in all cases: 10 µM unless noted
SK-MEL-2 melanoma = system: SK-MEL-2 melanoma
EKVX NSCLC = system: EKVX NSCLC
SN12C renal = system: SN12C renal
UO-31 renal = system: UO-31 renal
TK-10 renal = system: TK-10 renal
ACHN renal = system: ACHN renal
CAKI-1 renal = system: CAKI-1 renal
A498 renal = system: A498 renal
CCRF-CEM leukemia = system: CCRF-CEM leukemia
MOLT-4 leukemia = system: MOLT-4 leukemia

| SMILES | growth (SK-MEL-2 melanoma) | growth (EKVX NSCLC) | growth (SN12C renal) | growth (UO-31 renal) | growth (TK-10 renal) | growth (ACHN renal) | growth (CAKI-1 renal) | growth (A498 renal) | growth (CCRF-CEM leukemia) | growth (MOLT-4 leukemia) |
| --- | --- | --- | --- | --- | --- | --- | --- | --- | --- | --- |
| CC(=O)O[C@H]1CC2CCC3C(CC[C@@]4(C)C3C[C@H]([N+]3(C)CCCCC3)[C@@H]4OC(C)=O)[C@@]2(C)C[C@@H]1N1CCCCC1 (stereo not given in full) | 111% | 97.7% | 93% | 83.3% | 108% | 104% | 88.1% | 111% | 103% | – |
| COc1ccc(C2=C(Nc3ccc(C(=O)Nc4ccccc4)cc3)C(=O)N(C)C2=O)cc1 | 85.1% | 96.8% | 99.2% | 71.8% | 95.4% | 89.9% | 80.9% | 116% | 85.4% | – |
| COc1ccc(-c2cc(-c3cc(OC)c(OC)c(OC)c3)c(C#N)c(=O)n2CCCCC(=O)NO)cc1 | 87.2% | 65.5% | 66.5% | 37.8% | 68.1% | 56.1% | 46.3% | 76.7% | 26.7% | – |
| CCN(CC)CCn1c2ccc(OC)cc2c2sc3cc(OC)ccc3c(=O)c21 | 63.5% | 41.3% | 24.6% | 8.29% (active) | 49.2% | -38.8% (active) | 48.3% | 15.6% | 15% | – |
| COc1cccc(CNc2ccc3ncnc(Nc4ccc(F)c(Cl)c4)c3c2)c1 | 94.9% | 26% | 52.8% | 32.5% | 29.8% | 26.2% | 34.6% | 45.1% | 75.1% | – |
| CCC(C(=O)[C@@H](C)[C@@H](O)[C@H](C)[C@@H]1O[C@@H]([C@@H](CC)C(=O)ONC(=O)c2ccccc2)CC[C@@H]1C)[C@H]1O[C@]2(C=CC(=O)[C@]3(CC[C@@](C)([C@H]4CC[C@](O)(CC)[C@H](C)O4)O3)O2)[C@H](C)C[C@@H]1C (stereo not given in full) | -4.05% (active) | 33.5% | -48.6% (active) | -95.1% (active) | 52.8% | -47.3% (active) | 16.5% | 16.8% | -11.2% (active) | – |
| OCCn1cc(-c2nc(-c3c[nH]c4ncccc34)cs2)c2ccccc21 | 98.6% | 32% | 80% | 37.8% | 82.5% | 69.3% | 73.7% | 34.7% | 84.8% | – |
| O=C(c1ccncc1)N1N=C(c2ccc(Cl)cc2)C[C@H]1c1cn(-c2ccccc2)nc1-c1ccccc1 | 110% | 87.2% | 86.6% | 90.1% | 109% | 70.8% | 65.4% | 102% | 78.9% | – |
| CCOC(=O)C#Cc1c(C(=O)OCC)nnn1Cc1ccc([N+](=O)[O-])cc1 | 109% | 106% | 58.6% | 4.18% (active) | -10.9% (active) | -53.6% (active) | -52% (active) | 107% | -21.3% (active) | – |
| N#Cc1ccc(O)c(C2=NCC(c3cccc(Oc4ccccc4)c3)O2)c1 (stereo not given) | 7.46% (active) | 24% | 33.3% | -6.42% (active) | 3.38% (active) | 17.5% | 6.87% (active) | 50.9% | 14.4% | – |
| Clc1ccc2c(NC3CCC(N4CCOCC4)CC3)ccnc2c1 (stereo not given) | 113% | 72.6% | 90.5% | 75.3% | 80.8% | 73.8% | 75.1% | 75.5% | 85.5% | – |
| Cc1nc2sc(C(=O)Nc3ccc(Br)cc3)c(N)c2cc1C(O)c1ccccc1 (stereo not given) | 81.5% | 55.3% | 68% | 62.1% | 85.4% | 72.4% | 65% | 51.9% | 43.4% | – |
| CC1=C([Se]CC(OC(=O)CC[Se]c2ccccc2)C(=O)NC(C)(C)C)C(=O)c2ccccc2C1=O (stereo not given) | 9.93% (active) | -65.4% (active) | -62.5% (active) | -12% (active) | -89.8% (active) | -55.5% (active) | -34.3% (active) | -26.4% (active) | -10.8% (active) | – |
| C=CCOC(=O)Nc1cccn([C@H](Cc2ccccc2)C(=O)NCCC(C)C)c1=O | 115% | 104% | 98.7% | 88.7% | 111% | 103% | 89.8% | 114% | 77.1% | – |
| Fc1cc2c(cc1Cl)N(c1ncnc3ccc(-c4ccc5n[nH]nc5c4)cc13)CC2 | 89% | 52.8% | 64.9% | 44.3% | 46% | 50.1% | 49.3% | -2.78% (active) | 92.9% | 90.5% |
| NS(=O)(=O)c1ccc(N=Nc2c(O)n(Cc3ccccc3)c3ccc(Cl)cc23)cc1 | 98.6% | 91.2% | 87.3% | 81.2% | 95% | 64.9% | 64.4% | 78.3% | 96.2% | – |
| COc1cc(-c2cncn2-c2ccc(-c3nc4ccc(F)cc4s3)cc2)ccc1F | 37.7% | 95.8% | 94.7% | 71.9% | 92.1% | 3.23% (active) | 25.7% | 74.5% | 81.5% | – |
| O=c1c2cnn(-c3ccccc3)c2n2c(CN3CCOCC3)nnc2n1-c1ccccc1 | 79.1% | 102% | 104% | 87.6% | 71.4% | 95.2% | 92.4% | 106% | 96.8% | – |
| O=C(Nc1ccc(OS(=O)(=O)c2ccc(F)cc2)cc1)C1CCCCCC1 | 98.2% | 96% | 88.9% | 101% | 107% | 110% | 91.7% | 85.1% | 81.5% | – |
| CCOC(=O)C1=C(c2ccccc2)N=C2SC=C(c3ccc(Cl)cc3)N2C1c1ccc(Br)cc1 (stereo not given) | 96.4% | 73.9% | 84.5% | 73.2% | 103% | 87.3% | 61.3% | 46.7% | 78.4% | – |
| c1cnc2c(-c3nc4ccc5[nH]ncc5c4c4c3CCCC4)c[nH]c2c1 | 58.5% | 49.5% | 27.4% | 43.7% | 50.1% | 27.1% | 57% | 64.2% | 11.4% | 5.62% (active) |
| COc1ccccc1CNc1c2ccccc2nc2ccccc12 | 73.5% | 65.7% | 34.7% | 33.7% | 55.5% | 22.7% | 45.7% | 13.3% | 37.5% | – |
| C=CCSc1nnc(NC(=O)CCl)s1 | 103% | 100% | 95.2% | 95.5% | 108% | 94.5% | 93.3% | 90.3% | 77.2% | – |
| O=C(CN1C(=O)S/C(=C\C(Cl)=C\c2ccccc2)C1=O)NCCc1ccc(O)cc1 | 6.1% (active) | 44.4% | 16% | -50.7% (active) | 24.1% | -69.3% (active) | 39.3% | 94.2% | 6.23% (active) | – |
| O=C(CN1C(=O)S/C(=C\c2ccccc2)C1=O)Nc1ncc(Cc2ccccc2Cl)s1 | 102% | 108% | 102% | 75.1% | 103% | 92% | 78.2% | 112% | 97.7% | – |
| COc1ccc(C(O)c2cc3c(N)c(C(=O)Nc4cccc(Br)c4)sc3nc2C)cc1 (stereo not given) | 33.9% | 46.2% | 12.1% | 22.9% | 62.9% | 19.8% | 13.5% | -9.2% (active) | 14.2% | 15.8% |
| Oc1c(I)cc(I)cc1CNCc1ccccn1 | 35.7% | 25.9% | 38.4% | 5.01% (active) | 23.4% | 24.6% | 15.4% | 62.4% | 23.6% | – |
| N#CC1=C(N)Oc2c(c(=O)[nH]c3ccc(Cl)cc23)C12C(=O)c1ccccc1C2=O | 115% | 95.2% | 94.8% | 70.2% | 129% | 95.1% | 80.5% | 88% | 107% | – |
